In all, about 370,000 compounds went through this assay and about 760 (0.21%) were called active. The list comes from a sample in which actives are over-represented; it also holds similar structures and randomly drawn compounds. Values without a mark were called inactive.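 The calls were made as follows: active = inhibition above a per-campaign cutoff: mean of compounds within control limits plus 3 SD (cut at about 15% in these data); inactive = the rest.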
Each molecule was assayed against Fibrinogen beta chain (Homo sapiens) (UniProt P02675) (assay: inhibitors of Tn6 peptide binding to fibrin DD(E), primary screen, biochemical, fluorescence polarization, human fibrin, Tn6 probe (AID 720509;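 also: 0% = median of all compound wells on the plate and 100% = blocking peptide control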)). Conditions: Fibrin DD(E) TRITC-Tn6 fluorescence polarization displacement; at 8.3 µM; active compounds read high.
Sequence of Fibrinogen beta chain (Homo sapiens) (P02675 whole entry, looked up): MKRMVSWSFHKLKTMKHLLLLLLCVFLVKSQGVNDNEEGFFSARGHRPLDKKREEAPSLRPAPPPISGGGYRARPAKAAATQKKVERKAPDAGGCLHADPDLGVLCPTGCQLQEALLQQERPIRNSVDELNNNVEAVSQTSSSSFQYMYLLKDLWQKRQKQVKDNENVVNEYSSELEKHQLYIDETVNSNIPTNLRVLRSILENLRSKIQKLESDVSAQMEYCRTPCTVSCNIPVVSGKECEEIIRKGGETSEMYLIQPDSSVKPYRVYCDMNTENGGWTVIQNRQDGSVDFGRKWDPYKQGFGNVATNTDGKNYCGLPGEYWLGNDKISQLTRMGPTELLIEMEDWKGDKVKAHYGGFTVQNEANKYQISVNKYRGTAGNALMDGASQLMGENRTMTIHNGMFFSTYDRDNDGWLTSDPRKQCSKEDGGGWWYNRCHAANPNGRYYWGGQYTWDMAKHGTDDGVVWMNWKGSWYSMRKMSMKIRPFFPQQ
In the case of `Cc1ccc(NC(=O)CN2CCc3ccccc3C2)cc1`, the inhibition was 15.8% (active).
`O=C(C(NS(=O)(=O)c1cccc2nsnc12)c1ccccc1)N1CCN(c2ccccc2)CC1` (configuration not stated) showed an inhibition of 8.08%.
Molecule `Cc1ccccc1OCC(=O)Nc1nnc(S(=O)(=O)N2CCCC2)s1` has an inhibition of 3.91%.
For `O=C(NCCNc1ccccc1[N+](=O)[O-])c1ccccc1F`, the inhibition was 16.1% (active).
Work on `Cc1nc2nc3c(cn2n1)C(=O)CC(c1ccccc1)C3` (configuration not stated) yielded an inhibition of 4.63%.
`CCCC1(C(=O)OCC)NC(c2ccc(N(C)C)cc2)C2C(=O)N(c3ccc4c(c3)OCCO4)C(=O)C21` (configuration not stated) was tested, and the inhibition was -9.09%.
For `CCCCNC(=O)C[C@@H]1C[C@@]2(C(=O)OCC)CCC=C2N(Cc2ccco2)C1=O`, the inhibition was 3.81%.
In the case of `Cn1cc(-c2ccccc2)cc(C#N)c1=O`, the inhibition was -5.81%.
Work on `C[C@@H]1CN([C@H](C)CO)S(=O)(=O)c2ccc(C#CC3CCCCC3)cc2O[C@H]1CN(C)C(=O)Cc1ccncc1` yielded an inhibition of 2.11%.
`CCN(CC)CCCC(C)n1c2nc(=O)[nH]c(=O)c-2nc2cc(Cl)ccc21` (configuration not stated) showed an inhibition of 0.53%.
`COC(=O)[C@]12C[C@H](CC(=O)NCc3cccc(C(F)(F)F)c3)C(=O)N(Cc3ccc4c(c3)OCO4)C1=C[C@H](COCc1ccccc1)O[C@@H]2C` showed an inhibition of -3.35%.
With `CN1c2ccc(C=O)c3c(C=O)ccc(c23)N(C)C1(C)C` the inhibition was 29.5% (active).
With `COc1ccc(CC(=O)Nc2c3c(nn2-c2cccc(Cl)c2)CS(=O)C3)cc1` (configuration not stated) the inhibition was -10.3%.
`Cc1ccc(S(=O)(=O)NC2(C(F)(F)F)NC(=O)N(CCc3ccccc3)C2=O)cc1` (configuration not stated) was tested, and the inhibition was 1.91%.
With `CSc1ccccc1OCc1cc(C(=O)N2C[C@H]3CC[C@H]2C3)no1` the inhibition was 8.52%.
`COc1ccc(C2/C=C\CN(S(=O)(=O)c3cccs3)CC(=O)N2Cc2ccc(F)cc2)cc1` (configuration not stated) was tested, and the inhibition was -0.69%.
For `CONc1nc2nonc2nc1NOC`, the inhibition was 15.3% (active).
In the case of `C=CC(COCc1ccccc1)N(CC(=O)OC)S(=O)(=O)c1cc(Br)ccc1OC` (configuration not stated), the inhibition was -3.84%.
Molecule `O=C(NCC(F)(F)F)c1ccc(S(=O)(=O)NCCc2ccc3c(c2)OCCO3)cc1` has an inhibition of 0.28%.
`N#CC1=C(N)Oc2c(sc3ccccc23)C1c1ccco1` (configuration not stated) gave an inhibition of 3.91%.
Work on `NS(=O)(=O)c1ccc(CNC(=O)c2ccc(Cl)cc2[N+](=O)[O-])cc1` yielded an inhibition of 9.9%.
In the case of `O=C(c1c(F)cccc1F)N1CCN(c2ncc(Br)cn2)CC1`, the inhibition was -1.65%.
In the case of `O=[N+]([O-])c1ccccc1N/N=C1\CCc2ccccc21`, the inhibition was -1.87%.
`CSC1=NN(c2ccccc2)CN(c2ccccc2)N1C` gave an inhibition of -0.87%.
Molecule `C[C@H](CO)N1C[C@H](C)[C@@H](CN(C)Cc2ccc(-c3ccccc3)cc2)Oc2ccc(NC(=O)Cn3cnnn3)cc2C1=O` has an inhibition of 4.05%.
With `COc1ccc(Nc2nc(-c3cccnc3)nc3ccccc23)cn1` the inhibition was 15.3% (active).
For `O=C(NCc1ccccc1)c1ccc(CNc2c(N3CCCC3)c(=O)c2=O)cc1`, the inhibition was -2.33%.

Reference: PubChem BioAssay AID720509 (The Scripps Research Institute Molecular Screening Center, 2013)
